# MCL1-BIM inh – MCL1-BIM-BH3 interaction inhibition (human); hit rate 0.68% among 320,000; inhibition, % at 10.9 µM; Q07820; AID 2057; GST-MCL1 / FITC-Bim-BH3 fluorescence polarization;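 active = inhibition above the mean inhibition of all tested compounds plus 3 SD, set per campaign, cut at about 40% in these data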;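 also: 0% = DMSO wells and 100% = unlabeled Bim-BH3 peptide control; higher means more loss of mP so more displacement of Bim peptide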
# GLD-1 TGE inh – GLD-1-TGE RNA interaction inhibition (C. elegans) | Q17339 | purified GLD-1 + fluorescein TGE RNA, fluorescence polarization | inhibition, % at 5.96 µM | hit rate 0.44% among 320,000;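 active = percent inhibition above a per-plate cutoff, the plate mean of test compounds plus 3 SD, cut at about 30% in these data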;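 also: 0% = DMSO wells with GLD-1 and probe and 100% = wells lacking GLD-1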
# Target sequence (Q17339 whole entry, looked up): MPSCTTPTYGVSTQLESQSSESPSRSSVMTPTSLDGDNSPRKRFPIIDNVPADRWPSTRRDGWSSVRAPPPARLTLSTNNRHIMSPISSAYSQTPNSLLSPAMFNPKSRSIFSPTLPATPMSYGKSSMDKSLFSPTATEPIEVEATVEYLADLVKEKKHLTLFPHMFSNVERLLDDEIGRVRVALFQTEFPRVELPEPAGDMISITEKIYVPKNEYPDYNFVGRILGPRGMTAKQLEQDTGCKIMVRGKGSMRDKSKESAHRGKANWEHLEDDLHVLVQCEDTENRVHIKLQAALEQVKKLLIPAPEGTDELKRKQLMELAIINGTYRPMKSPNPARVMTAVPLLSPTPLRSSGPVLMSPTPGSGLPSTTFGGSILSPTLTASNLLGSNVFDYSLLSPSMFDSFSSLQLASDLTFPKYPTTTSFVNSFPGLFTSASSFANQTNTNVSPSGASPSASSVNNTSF
# E coli Lon inh – inhibits E. coli Lon protease. P0A9M0. purified E. coli Lon protease, fluorescence polarization. inhibition, % at 7.94 µM. hit rate 0.42% among 360,000. AID 602123; in the data active = inhibition above about 13%, passing the limit was not always enough;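 also: 0% = enzyme with probe and DMSO and 100% = no enzyme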
# EBV gp42 inh – inhibitors of Epstein-Barr virus glycoprotein 42 | Fluorescence polarization binding assay, mP read-out | inhibition, % (tested at 21.74 µM) | hit rate 0.42% among 220,000 | AID 1085; in the data active = inhibition above about 50%
# BCLXL inh – Bcl-xL (human) inhibition | Q07817 | GST-Bcl-xL / FITC-Bim BH3 peptide fluorescence polarization | inhibition, % at 10.9 µM | hit rate 0.7% among 320,000 | AID 2129;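 active = inhibition above the mean of all tested compounds plus 3 SD, cutoff set per campaign, cut at about 30% in these data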;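 also: 0% = DMSO wells and 100% = unlabeled Bim-BH3 peptide competitor; inhibitors lower millipolarization by displacing the labeled peptide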
# MEX-5 binding – C. elegans MEX-5 TCR-2 RNA binding activity | Q9XUB2 | MEX-5/FITC-TCR2 RNA binding, fluorescence polarization; stronger effect = lower value | activity score (negative = inhibition of binding), % at 10 µM | hit rate 0.38% among 300,000 | AID 1832;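 active = inhibition past about -25% in most replicates, and total fluorescence under double the plate's negative control median, limit read from the data; inconclusive = replicates evenly split on the limit, or fluorescence at least double controls; inactive = too little inhibition in most replicates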;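 also: 0% = DMSO and -100% = 5 µM competing unlabeled TCR2 RNA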
# Bcl-xL conf – counter-screen for MCL1 inhibitors: confirmation of human Bcl-xL inhibitors; shares compounds with MCL1-BIM inh; GST-Bcl-xL / FITC-Bim BH3 peptide FP binding; inhibition, % at 10.9 µM; hit rate 54% among 1,700; AID 2166;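 active = inhibition above a cutoff equal to the mean inhibition of all tested compounds plus 3 SD, cut at about 30% in these data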;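 also: 0% = DMSO wells and 100% = unlabeled Bim BH3 control peptide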
# MCL1 BIM confirm – MCL1-BIM-BH3 interaction inhibition, confirmation; shares compounds with MCL1-BIM inh; GST-MCL1 / FITC-Bim-BH3 fluorescence polarization; inhibition, % at 10.9 µM; hit rate 61% among 1,700; AID 2168;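 active = inhibition above the average of all tested compounds plus 3 SD, cut at about 40% in these data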;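 also: 0% = DMSO wells and 100% = unlabeled Bim-BH3 control peptide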
# GLD1 RNA confirm – confirmation of C. elegans GLD-1 TGE RNA binding inhibitors; inhibition, % at 5.96 µM; shares compounds with GLD-1 TGE inh; GLD-1/FL-TGE RNA fluorescence polarization, biochemical; hit rate 10% among 550;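 active = average inhibition across triplicates above the hit cutoff set in the primary screen, cut at about 32% in these data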;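 also: 0% = GLD-1 with RNA probe and DMSO and 100% = wells lacking GLD-1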
# E coli Lon conf – E. coli Lon inhibition confirmation | shares compounds with E coli Lon inh | purified E. coli Lon, fluorescence polarization | inhibition, % at 7.94 µM | hit rate 31% among 1,400; in the data active = inhibition above about 16%;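 also: 0% = enzyme with probe and DMSO and 100% = no enzyme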
# * marks the source's active call; other numbers are inactive results; u = inconclusive; x = no result given; + = active, no number. Most compounds without a hit are left out; they make up all but 1.5% or so of the library.
SMILES,MCL1-BIM inh,GLD-1 TGE inh,E coli Lon inh,EBV gp42 inh,BCLXL inh,MEX-5 binding,Bcl-xL conf,MCL1 BIM confirm,E coli Lon conf,others
Cn1c(-c2ccsc2)c(-c2cccs2)c2cc(-c3cccc4[nH]ccc34)ccc21,-11,-1,-11,x,-4,x,x,x,x,
Cc1cccn2c(=O)c3cc(C(=O)NCCN4CCOCC4)n(C)c3nc12,15,1,-6,x,9,0,x,x,x,
CC1CC=C2C(C#N)=C(N)C(C#N)(C#N)C(c3cccs3)C2C1 (stereo not given),96*,70*,42*,52*,92*,-31*,52*,68*,16*,
O=S(=O)(c1cccc2cccnc12)N1CCCCC1,-1,2,-14,x,6,4,x,x,x,
CC1(C)c2ccccc2N2CC(=O)N(CC(N)=O)C21C (stereo not given),106*,85*,125*,2,97*,8,75*,103*,89*,
Cc1ccc(CNC(=O)C2CCCN(c3ncnc4c3nc3n4CCCCC3)C2)cc1 (stereo not given),-3,5,-2,x,-1,-2,x,x,x,
CC1(C)CC(=O)C2=C(C1)Nc1ccccc1S2,59*,49*,40,38,56*,u,56*,62*,x,GLD1 RNA confirm=19
O=C(O)/C(=C\c1ccc(Cl)c([N+](=O)[O-])c1)c1ccc(S(=O)(=O)N2CCCCC2)s1,15,2,6,-2,15,-3,x,x,x,
O=C1CCCC2=C1Sc1ccc(Cl)cc1N2,77*,50*,18,54*,69*,u,64*,74*,x,GLD1 RNA confirm=11
Cc1ccccc1N1CCN(Cc2cccc(C(=O)O)c2)CC1,6,0,6,-15,2,1,x,x,x,
Cc1ccccc1N1C(=O)c2cccc3c(N(C)CCO)ccc(c23)C1=O,+,167*,124*,126*,181*,u,121*,157*,84*,
COc1ccc(CCNC(=O)CSc2nnnn2-c2ccc(OC)c(OC)c2)cc1OC,-6,1,-4,-4,-1,0,x,x,x,
Cc1ccc(C(=O)NNC(=O)c2ccc(NS(=O)(=O)c3cccs3)cc2)o1,+,46*,0,x,61*,x,-1,-3,x,GLD1 RNA confirm=-5
CCCCC1OC23CCCCC2C(C#N)(C(=N)O3)C1(C#N)C#N (stereo not given),78*,54*,25*,-33,78*,1,14,27,0,GLD1 RNA confirm=-6
Cc1c2ccccc2nc2ccccc12,-1,-9,-9,x,-2,0,x,x,x,
Cc1ccccc1OCC(=O)OCC(=O)Nc1ccc(Cl)cn1,16,4,-4,x,10,x,x,x,x,
CCN(C(=O)COC(=O)c1cc(-c2cccc3ccccc23)nc2ccccc12)C1CCS(=O)(=O)C1 (stereo not given),98*,39*,40*,-7,91*,x,50*,73*,18*,GLD1 RNA confirm=12
COc1ccc2c(c1)c1nc3ccccc3nc1n2Cc1ccc(OC)c(OC)c1,55*,52*,97*,59*,50*,-26*,60*,62*,12,
O=C1Nc2ccc(F)cc2C12Nc1ccccc1-c1nnc(SCc3ccccc3)nc1O2 (stereo not given),-5,6,-1,-17,8,1,x,x,x,
COc1cc(C(CCN2CCOCC2)c2c(OC)cc(OC)c3c(-c4ccccc4)cc(=O)oc23)cc(OC)c1OC (stereo not given),x,x,7,x,x,x,x,x,x,
O=C1c2ccccc2C(=O)c2c1cccc2N(CCO)CCO,65*,46*,27*,x,72*,-42*,58*,77*,20*,GLD1 RNA confirm=50*
O=C(O)[C@H](CSCc1ccccc1)NS(=O)(=O)c1ccc(F)cc1,12,5,-6,-7,3,1,x,x,x,
Cc1ccc(N2CCOCC2)c2c1C(=O)c1ccccc1C2=O,1,2,-7,-8,2,-2,x,x,x,
Cc1cc(C)c2cc(CN(CCO)C(=O)Nc3ccc(F)cc3)c(=O)[nH]c2c1,4,15,3,-14,5,1,x,x,x,
Cn1nc([N+](=O)[O-])c(C(C#N)c2nc3ccccc3n2C)c(Cl)c1=O (stereo not given),91*,51*,22*,80*,79*,-28*,84*,90*,33*,
SMILES,MCL1-BIM inh,GLD-1 TGE inh,E coli Lon inh,EBV gp42 inh,BCLXL inh,MEX-5 binding,Bcl-xL conf,MCL1 BIM confirm,E coli Lon conf,others
CC1(C)CC(=O)C2=C(C1)OC(N)=C(C#N)[C@@H]2c1ccccc1[N+](=O)[O-],194*,113*,53*,54*,163*,-68*,36*,46*,5,
CCOC(=O)c1ccc(NC(=O)CN(c2ccc(C)cc2)S(=O)(=O)c2c(C)n[nH]c2C)cc1,106*,74*,1,16,92*,2,6,8,x,GLD1 RNA confirm=0
O=C(N/N=C/c1cc(Br)c(Br)o1)c1cccnc1,126*,40*,27*,-9,94*,-12,34*,44*,6,GLD1 RNA confirm=3
C=CCN1C(=O)c2ccccc2Sc2ccc(C(=O)N3CCN(C)CC3)cc21,5,4,-6,-4,0,-2,x,x,x,
CCN(CC)CCOC(=O)c1ccc(NC(=O)CCCN2C(=O)/C(=C\c3cccs3)SC2=S)cc1,6,-8,-50,x,7,-2,x,x,x,
CC(=O)N1N=C(c2ccc(C)cc2)CC1c1ccco1 (stereo not given),-9,-1,5,-4,-2,3,x,x,x,
O=[n+]1c2c(n([O-])c3cc(F)c(N4CCCC4)cc31)CCC2,+,161*,151*,x,191*,u,186*,+,190*,
Clc1nc(NCCc2ccccc2)c2cn[nH]c2n1,x,x,14,x,x,x,x,x,x,
Cc1cc(C)cc(Cn2c3ccc(NC(=S)NC4CCCCC4)cc3c(=O)n2C)c1,x,x,-2,x,x,x,x,x,x,
CCOC(=O)C1Nc2c(F)cc(C)cc2C2C=CCC12 (stereo not given),36,-6,x,x,14,-4,x,x,x,
O=C1/C(=C\c2ccco2)NC(=S)N1c1ccccc1,50*,55*,2,3,34*,-2,14,17,x,GLD1 RNA confirm=-3
COc1cc(C2C(C#N)=C(N)OC3=C2C(=O)CC(C)(C)C3)c([N+](=O)[O-])cc1OC (stereo not given),+,154*,34*,86*,+,-54*,64*,82*,19*,

# From PubChem
